Results from PubChem BioAssay AID602399 (Sanford-Burnham Center for Chemical Genomics, 2012).
About 2,800 (0.78%) of roughly 360,000 compounds were called active. The sample as a whole holds a higher share of actives than the screen did. A number with no mark means an inactive call. No stated cut-off is given here; in the data, active means inhibition above about 26%; inactive means the rest.

test system: Nicotinate-nucleotide adenylyltransferase NadD (Staphylococcus aureus N315); assay: inhibitors of S. aureus NadD, primary screen, biochemical, colorimetric, uHTS (AID 602399); conditions: purified NadD enzyme, colorimetric absorbance read-out; at 20 µM; hits give high values

Compound | inhibition
Nc1cccc(-c2cc(-c3ccccc3)nc(-c3cccc(N)c3)n2)c1 | 13.8%
CC(=O)c1cccc(OCc2cc(C(=O)NC(C)Cc3cccnc3)no2)c1 (stereo not given) | -5.35%
CC(=O)NCCn1c(SCC(=O)Nc2ccc(C)cc2)nc2ccccc2c1=O | -6.19%
CC(C)C(=O)Nc1c2c(nn1-c1ccccc1)CSC2 | -1.75%
Cc1cc(C)c(OCC(=O)N(Cc2cccs2)C2CCS(=O)(=O)C2)c(C)c1 (stereo not given) | -1.96%
CCOc1ccc(CN2CCNC(=O)C2CC(=O)NCCCC2CCCC2)cc1 (stereo not given) | 8.04%
CCn1c(SCC(=O)N/N=C/C=C/c2ccccc2[N+](=O)[O-])nnc1-c1ccccc1 | 5.92%
CC(=O)Nc1ccc(Nc2cc(C)nc(Nc3ccc(NC(C)=O)cc3)n2)cc1 | 32.4% (active)
COc1ccc2[nH]c(=O)c(CN(Cc3nnnn3CCc3ccccc3)CC3CCCO3)cc2c1 (stereo not given) | 14.2%
COc1cc(Cl)cc(C2NC(=O)NC(C)=C2C(=O)NCc2ccccc2)c1O (stereo not given) | -2.49%
COc1ccc(C2=NN(C(=O)CSc3nc(=O)n4ccc(C)cc4n3)C(c3ccc(C)cc3)C2)cc1 (stereo not given) | 36.1% (active)
CN(c1ccccn1)c1ncnc2[nH]ncc12 | -2.6%
COc1ccccc1OCCOc1ccc(/C=C2\C(=N)N3N=C(C)SC3=NC2=O)cc1 | 29% (active)
O=C1CCCN1C(=O)COc1ccc([N+](=O)[O-])cc1 | 0.0869%
C#CCOCCOCCOCCNc1nc(N2CCN(C(=O)C([C@@H](C)O)n3cc([C@@H](N)CCCCN)nn3)CC2)nc(N2CCN(C(=O)[C@H](CCCCN)n3cc(CN)nn3)CC2)n1 (stereo not given in full) | -6.21%
Cc1ccc(Nc2nc(-c3sc(NC(=O)c4ccccc4)nc3C)cs2)cc1 | 36.9% (active)
CC1CC(C)CN(C(=O)CCNC(=O)Cn2cnc3ccccc3c2=O)C1 (stereo not given) | -4.11%
COc1cc(C(F)(F)F)c(C(=O)N(C)c2ccc(Cl)cc2)cn1 | -3.26%
CC1(OC(=O)C2CCCC2)C(=O)C=C2C=C(c3ccc(C#N)cc3)OC=C2C1=O (stereo not given) | 51.9% (active)
Cc1ccc(Cc2nnc(SCC(=O)Nc3ccccc3C)[nH]c2=O)cc1 | 2.18%
N#C/C(C(=O)N1CCOCC1)=C1/SC(Cc2ccc(F)cc2)C(=O)N1c1ccccc1 (stereo not given) | 5.64%
S=c1[nH]nc(Nc2ccccc2)s1 | 31% (active)
COc1ccc(-c2ccc3[nH]c4c(c3c2)CCN2C[C@H]3[C@H](C)ON(C)[C@H]3C[C@@H]42)cc1 | -7.97%
Cc1nn(CC(=O)Nc2ccc3c(c2)nc(CN2CCCCC2)n3C)c(=O)c2ccccc12 | -0.187%
CC1=NN(C(=O)CCc2ccccc2O)C(O)(C(F)(F)F)C1 (stereo not given) | 17.6%
O=C(COC(=O)c1cc(S(=O)(=O)N2CCOCC2)ccc1F)NC1CC1 | -7.35%
COc1ccc(Cl)cc1-n1c(=S)sc2c(=O)n(-c3ccc(F)cc3)c(SCC(=O)O)nc21 | -1.15%
CCOC(=O)c1ccccc1N1C(=O)C2Sc3[nH]c(=O)sc3C(/C=C/c3ccccc3)C2C1=O (stereo not given) | 42.2% (active)

Compound | inhibition
Nc1nonc1-n1nnc(C(=O)N/N=C/c2cc(Br)ccc2O)c1CSC1=NCCS1 | 37.3% (active)
Cc1c2cnn(CC(=O)NCc3ccccn3)c(=O)c2c(C)n1Cc1ccc(Cl)cc1 | 0.351%
COc1ccc(S(=O)(=O)N2CCC(C(=O)OCC(=O)c3ccccc3)CC2)cc1[N+](=O)[O-] | -4.05%
CNC(=O)c1ccc(CN(C)C(=O)c2cc(C3CC3)nc3c2cnn3C(C)C)cc1 | 2.58%
COc1cccc2c1C(=O)c1c(O)c3c(c(O)c1C2=O)CC(O)(C(C)=NNC(=O)c1ccc(Cl)c(Cl)c1)CC3OC1CC(N)C(O)C(C)O1 (stereo not given) | 38.5% (active)
O=C(O)CCCC(=O)N1N=C(c2ccco2)CC1c1ccco1 (stereo not given) | 2.35%
Cc1c(CN2CCCCC2)c(O)n(CCO)c(=O)c1C#N | -2.39%
CCN(CC)c1ccc(NC(=O)CN2C(=O)NC3(CCc4ccccc43)C2=O)cc1 (stereo not given) | -4.85%
NC(=O)C1CC(=O)N(c2ccc(OCC(=O)NCc3ccccc3)cc2)C1 (stereo not given) | 1.55%
CC(C)Oc1c(Br)cc(Br)cc1/C=N/NC(N)=S | 6.4%
CN(CC(=O)NCc1ccc2c(c1)OCO2)CC(=O)Nc1ccc(F)c(F)c1F | -3.42%
O=C(NCCCn1ccnc1)/C(=C\c1ccccc1F)NC(=O)c1ccccc1 | -0.605%
CCCc1cc(=O)[nH]c(SCC(=O)Nc2sc3c(c2C#N)CCCC3)n1 | 0.874%
CN(C(=O)CC1C(=O)NCCN1Cc1ccc(F)cc1Cl)C1CCCCC1 (stereo not given) | 3.03%
O=C(c1cccc(F)c1)N1CCN(c2ccc([N+](=O)[O-])c(N3CCCCC3)c2)CC1 | -9.3%
CCn1c(SCC(=O)Nc2ccc(S(=O)(=O)Nc3onc(C)c3C)cc2)nnc1-c1ccccc1 | 7.88%
Cc1cccn2c(=O)c3cc(C#N)c(=NC(=O)c4cccnc4)n(CC4CCCO4)c3nc12 (stereo not given) | 0.191%
O=C(NNc1c2ccccc2nc2ccccc12)c1cc2ccccc2cc1O | 50.6% (active)
NC(=O)NC(=O)CSc1nc2cc([N+](=O)[O-])ccc2n1-c1cccc(C(F)(F)F)c1 | 17.8%
N#Cc1c(NC(=O)CCCl)sc2c1CCCCC2 | -2.84%
O=C(NC(Nc1nc2ccc([N+](=O)[O-])cc2s1)(C(F)(F)F)C(F)(F)F)c1ccccc1 | -2.21%
O=C(COc1ccc(/C=N/NC(=O)c2ccc(O)cc2)cc1)Nc1ccc([N+](=O)[O-])cc1 | 71.1% (active)
COc1ccc(NC(=O)COc2ccc(C(=O)c3ccc(F)cc3)cc2)cc1S(N)(=O)=O | 7.92%
CN(CCC1CCOCC1)Cc1cn[nH]c1-c1ccc(-c2ccccc2)cc1 | -6.91%
C=CCOc1cccc(C2C(C(=O)c3ccc(C)o3)=C(O)C(=O)N2CCN2CCOCC2)c1 (stereo not given) | 6.48%
O=C(COC(=O)C1CCCCC1)Nc1ccc([N+](=O)[O-])cc1 | -1.2%
Cn1c(CCN2CCCCCC2)nc2cc(NC(=O)Nc3ccccc3)ccc21 | 31.5% (active)
